The source made the active and inactive calls. The calls were made as follows: active = hit-call score of the fitted dose curve at least 0.9, where 1 is the maximum; inactive = score below 0.9.

Sequence of Signal transducer and activator of transcription 3 (Homo sapiens) (P40763 whole entry, looked up): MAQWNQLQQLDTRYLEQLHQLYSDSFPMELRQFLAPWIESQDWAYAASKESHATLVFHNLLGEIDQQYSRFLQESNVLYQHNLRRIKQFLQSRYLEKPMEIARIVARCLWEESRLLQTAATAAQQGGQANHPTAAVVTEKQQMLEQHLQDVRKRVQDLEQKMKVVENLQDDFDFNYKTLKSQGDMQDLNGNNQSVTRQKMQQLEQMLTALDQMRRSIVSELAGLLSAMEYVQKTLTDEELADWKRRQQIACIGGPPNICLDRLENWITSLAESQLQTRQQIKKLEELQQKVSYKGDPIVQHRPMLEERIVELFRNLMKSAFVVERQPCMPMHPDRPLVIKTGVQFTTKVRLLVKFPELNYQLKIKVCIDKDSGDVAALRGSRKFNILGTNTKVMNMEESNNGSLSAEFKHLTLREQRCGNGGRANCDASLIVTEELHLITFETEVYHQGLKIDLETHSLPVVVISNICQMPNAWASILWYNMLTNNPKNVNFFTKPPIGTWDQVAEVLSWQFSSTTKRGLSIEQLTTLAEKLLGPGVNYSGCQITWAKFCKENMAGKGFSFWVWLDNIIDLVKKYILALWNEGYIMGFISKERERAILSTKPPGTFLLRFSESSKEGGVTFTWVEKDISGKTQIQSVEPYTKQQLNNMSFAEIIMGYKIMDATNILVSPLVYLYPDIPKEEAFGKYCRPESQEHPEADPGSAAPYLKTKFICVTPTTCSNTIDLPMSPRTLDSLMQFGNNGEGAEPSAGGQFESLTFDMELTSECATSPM

This test deals with Signal transducer and activator of transcription 3 (Homo sapiens) (UniProt P40763). Put plainly: ATG_STAT3_CIS: Attagene CIS-FACTORIAL HepG2 Assay for human Signal Transducer and Activator of Transcription 3 (STAT3) (AID 2282963). As to conditions: HepG2, Attagene cis-factorial STAT3 reporter transcription; actives raise or lower the signal. How it is done:
ATG_CIS is a cell-based, multiplexed-readout assay that uses HepG2, a human liver cell line, with measurements taken at 24 hours after chemical dosing in a 24-well plate.ATG_STAT3_CIS is one of 52 assay component(s) measured or calculated from the ATG_CIS assay. It is designed to make measurements of mRNA induction, a form of inducible reporter, as detected with fluorescence intensity signals by Reverse transcription polymerase chain reaction (RT-PCR) and Capillary electrophoresis technology.Data from the assay component ATG_STAT3_CIS was analyzed into 1 assay endpoint. This assay endpoint, ATG_STAT3_CIS, was analyzed with bidirectional fitting relative to DMSO as the negative control and baseline of activity. Using a type of inducible reporter, measures of mRNA for gain or loss-of-signal activity can be used to understand the reporter gene at the transcription factor-level as they relate to the gene STAT3. Furthermore, this assay endpoint can be referred to as a primary readout, because this assay has produced multiple assay endpoints where this one serves a reporter gene function. To generalize the intended target to other relatable targets, this assay endpoint is annotated to the dna binding intended target family, where the subfamily is stat protein.
Human liver HepG2 cells are transiently transfected with multiple reporter transcription units (MRTUs) in 6-well plates using FuGene 6 reagent (Roche; 3 ml FuGene/1 mg DNA). The MRTU constructs are regulated by a cis-regulating element (promoter). […] A major difference between the CIS and TRANS system is that in CIS activities of endogenous TFs are measured, whereas the TRANS assay evaluates changes in activities of exogenous, chimeric NR-Gal4 proteins. […] At the end of 24 hour incubation, total RNA was isolated using TriZol reagent (Invitrogen). The isolated RNA is then reverse-transcribed using oligo(dT) primer and Mo-MLV reverse transcriptase (Invitrogen) with DNAse I (Ambion) treatment for 30 min. The one-tenth of the produced cDNA was amplified by PCR using Taq DNA polymerase (Invitrogen) and two reporter sequence-specific primers. The PCR products were fluorescently labeled by primer extension with 6-arboxyfluorescein (6-FAM) 5'-labeled reporter sequence-specific primer (2 min at 95 C, 20 s at 68 C and 10 min at 72 C) and these products were digested with 5U of HpaI (New England Biolabs) for 2h at 37 C. The fragments were purified using Qiaquick PCR columns (Qiagen), analyzed on an ABI 3130xL genetic analyzer (Applied Biosystems) with peak positions identified by using a set of X-rhodamine (ROX)-labeled MapMarker1000 molecular weight standards (BioVentures). The raw capillary electrophoresis data was processed using Attagraph software (Attagene).
With `BrCCBr`, the outcome was inactive.
On the same count and under the same terms, under `O=C(O)C(Cl)(Cl)Cl` stands “inactive”; under `CCOC(=O)Nc1cccc(OC(=O)Nc2ccccc2)c1`, “inactive”.
For the compound `CC(=O)C(Cl)C(=O)N(C)C` (stereo not given), the call was inactive.
As to `ClCCBr`, the outcome was inactive.
On the same count and under the same terms, under `Cc1ccccc1C(=O)Nc1cccc(OC(C)C)c1` stands “inactive”; under `Nc1ccc(N=Nc2ccc(-c3ccc(N=Nc4c(S(=O)(=O)O)cc5cc(S(=O)(=O)O)c(N=Nc6ccccc6)c(O)c5c4N)cc3)cc2)c(N)c1`, “inactive”.
Same read-out and setting: the same measure for `N#CCCO`: “inactive”; for `CC(=O)C=C(C)C`: “inactive”; for `CCNc1nc(NC(C)(C)C)nc(SC)n1`: “inactive”.
Same read-out and setting: the same measure for `O=C(Cl)c1ccc(Cl)cc1`: “inactive”; for `CC(C)(C)c1cc(O)ccc1O`: “inactive”; for `CCC(C)(C)c1ccc(O)c(C(C)(C)CC)c1`: “inactive”.
Regarding `CC(=[OH+])/C=C(/C)[O-].CC(=[OH+])/C=C(/C)[O-].CC(=[OH+])/C=C(/C)[O-].[Al]`, the call was inactive.
The same measure, in the same setting: the same measure for `CCCCOCCOC(C)=O`: “inactive”; for `CC1(C)CCC(Cc2ccc(Cl)cc2)C1(O)Cn1cncn1` (stereo not given): “inactive”.
The same measure, in the same setting: under `COP(=S)(OC)Oc1ccc(S(=O)(=O)N(C)C)cc1` stands “inactive”; under `CN(C)P(=O)(N(C)C)N(C)C`, “inactive”; under `CC(C)OC(=O)Nc1ccccc1`, “inactive”.
As to `CCc1ccccc1C`, the result was inactive.
The same measure, in the same setting: under `ClC1=C(Cl)[C@]2(Cl)[C@H]3[C@H]([C@H]4C=C[C@H]3C4)[C@@]1(Cl)C2(Cl)Cl` stands “inactive”.
The same measure, in the same setting: the same measure for `O=Cc1cccc(Oc2ccccc2)c1`: “inactive”.
Same read-out and setting: the same measure for `COC[C@H](C)N(C(=O)CCl)c1c(C)csc1C`: “inactive”; for `ClC1=C(Cl)[C@]2(Cl)[C@@H]3[C@@H](Cl)[C@@H](Cl)C[C@@H]3[C@@]1(Cl)C2(Cl)Cl`: “inactive”.
As for `CCOP(=S)(OCC)Oc1nc(Cl)c(Cl)cc1Cl`, the result was inactive.
The same measure, in the same setting: the same measure for `NC(=O)O`: “inactive”; for `COc1cc2c(cc1OC)[C@@]13CCN4CC5=CCO[C@H]6CC(=O)N2[C@H]1[C@H]6[C@H]5C[C@H]43`: “inactive”; for `CCc1ccccc1N`: “inactive”.
`CNC`: the call was inactive.
With `COC(=O)Cc1ccccc1`, the outcome was inactive.
On the same count and under the same terms, under `O=[N+]([O-])c1c(Cl)c(Cl)cc(Cl)c1Cl` stands “inactive”; under `C[C@]12CCC(=O)C[C@@H]1CC[C@@H]1[C@@H]2CC[C@]2(C)[C@@H](O)CC[C@@H]12`, “inactive”; under `CCC(=O)c1ccccc1`, “inactive”.
Still for that read-out and setting: under `ClCC(Cl)CCl` stands “inactive”; under `CC1(C)Cc2cccc(O)c2O1`, “inactive”; under `CCOP(OCC)OCC`, “inactive”.
On the same count and under the same terms, under `O=[N+]([O-])c1ccc(O)c([N+](=O)[O-])c1` stands “inactive”.
As a reminder, the AC50 is the concentration giving half of the maximal activity seen. In the case of `C[C@H]1O[C@@H](O[C@H]2[C@@H](O)C[C@H](O[C@H]3[C@@H](O)C[C@H](O[C@H]4CC[C@@]5(C)[C@H](CC[C@@H]6[C@@H]5CC[C@]5(C)[C@@H](C7=CC(=O)OC7)CC[C@]65O)C4)O[C@@H]3C)O[C@@H]2C)C[C@H](O)[C@@H]1O`, the AC50 was 0.196 µM (active).
Regarding `CCOP(=S)(OCC)SCSP(=S)(OCC)OCC`, the outcome was inactive.
As to `Cc1cc(Cl)ccc1O[C@H](C)C(=O)O`, the AC50 is 100 µM (active).

Values taken from PubChem BioAssay (EPA / NIEHS).
